Records with an inconclusive call do not appear. The source holds several records for some structures; these can differ, active in one and inactive in another. Activity calls are given as the source filed them. How the source made its calls, unless noted: active means hit-call score of the fitted dose curve at least 0.9, where 1 is the maximum; inactive means score below 0.9.

Test [1] in a line: ATG_GAL4_TRANS: Attagene TRANS-FACTORIAL HepG2 Assay for GAL4 (Internal Marker) (AID 2282976; active means hit-call score of the fitted dose curve at least 0.9, where 1 is the maximum). Particulars: HepG2 Attagene TRANS GAL4 internal marker reporter. The essentials: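 In transfected human HepG2 liver cells dosed 24 h, GAL4 reporter mRNA serves as a baseline marker. Detection by RT-PCR with fluorescent capillary electrophoresis, activity fitted upward relative to DMSO.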

For test [2], the target named is Estrogen-related receptor gamma (Homo sapiens) (UniProt P62508). Kind of test: ATG_ERRg_TRANS: Attagene TRANS-FACTORIAL HepG2 Assay for human Estrogen-Related Receptor gamma (ERRg) (AID 2282977; active means hit-call score of the fitted dose curve at least 0.9, where 1 is the maximum;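 further: hits increase reporter signal over DMSO so potencies reflect activators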). The settings on record: HepG2 Attagene TRANS reporter, ERRg transactivation. A digest of the protocol:
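Readout: fluorescent reporter-mRNA fragments resolved by capillary electrophoresis after RT-PCR and HpaI cut. Cells: transiently transfected HepG2 carrying GAL4-UAS reporters driven by exogenous NR-Gal4 chimeras, dosed 24 h. Activity fitted upward relative to DMSO baseline.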

Test [3] concerns the target Glucocorticoid receptor (Homo sapiens) (UniProt P04150). Kind of test: ATG_GR_TRANS: Attagene TRANS-FACTORIAL HepG2 Assay for human Glucocorticoid Receptor (GR) (AID 2282978; active means hit-call score of the fitted dose curve at least 0.9, where 1 is the maximum;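 further: activators score as hits since higher reporter transcript over DMSO is fitted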). The settings on record: HepG2 Attagene TRANS GR reporter, mRNA transcription. The essentials: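 After 24 h incubation with test chemical, transfected HepG2 cells were lysed for RNA; reporter cDNA was amplified, FAM-labelled, HpaI-digested and sized on a capillary analyser. Signal gain relative to DMSO was scored.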

Test [4] addresses Oxysterols receptor LXR-alpha (Homo sapiens) (UniProt Q13133). Kind of test: ATG_LXRa_TRANS: Attagene TRANS-FACTORIAL HepG2 Assay for human Liver X Receptor alpha (LXRa) (AID 2282980; active means hit-call score of the fitted dose curve at least 0.9, where 1 is the maximum). The settings on record: HepG2 Attagene TRANS reporter, LXRa transactivation. The essentials: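 Chemical-induced reporter mRNA measured by RT-PCR with fluorescent labelling and capillary electrophoresis after 24 h dosing of transiently transfected HepG2 cells expressing exogenous NR-Gal4 chimeras; increases scored against DMSO baseline.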

Test [5] has as its target Oxysterols receptor LXR-beta (Homo sapiens) (UniProt P55055). Kind of test: ATG_LXRb_TRANS: Attagene TRANS-FACTORIAL HepG2 Assay for human Liver X Receptor beta (LXRb) (AID 2282981; active means hit-call score of the fitted dose curve at least 0.9, where 1 is the maximum). Particulars: HepG2 Attagene TRANS GAL4-LXRb reporter, mRNA. A digest of the protocol:
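Readout: fluorescent reporter mRNA fragments resolved by capillary electrophoresis after RT-PCR. System: transiently transfected human HepG2, exogenous LXRb-Gal4 chimera driving GAL4-UAS reporter, 24 h dosing. Activity fitted upward against DMSO baseline.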

The target of test [6] is Hepatocyte nuclear factor 4-alpha (Homo sapiens) (UniProt P41235). Kind of test: ATG_HNF4a_TRANS: Attagene TRANS-FACTORIAL HepG2 Assay for human Hepatocyte Nuclear Factor 4 alpha (HNF4a) (AID 2282982; active means hit-call score of the fitted dose curve at least 0.9, where 1 is the maximum). The settings on record: HepG2 HNF4a transactivation reporter, mRNA readout. A digest of the protocol:
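Transient MRTU transfection of HepG2, 24 h dosing. Readout: reporter mRNA via RT-PCR + capillary electrophoresis, fluorescence; activity fit upward relative to DMSO control.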

Test [7] in a line: ATG_M_06_TRANS: Attagene TRANS-FACTORIAL HepG2 Assay for M06 Transcription Factor (Internal Marker) (AID 2282983; active means hit-call score of the fitted dose curve at least 0.9, where 1 is the maximum). Particulars: HepG2 Attagene TRANS M06 internal marker reporter. The essentials: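 Background-control reporter readout: after 24 h chemical exposure of transiently transfected HepG2 (GAL4-UAS reporter units), mRNA quantified by RT-PCR with fluorescent labeling and capillary electrophoresis. Gain-of-signal fitting against DMSO baseline.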

Test [8] is described as follows: ATG_M_32_TRANS: Attagene TRANS-FACTORIAL HepG2 Assay for M32 Transcription Factor (Internal Marker) (AID 2282984; active means hit-call score of the fitted dose curve at least 0.9, where 1 is the maximum;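 further: transcript level of a background control reporter unit measured by RT-PCR and capillary electrophoresis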). Particulars: HepG2 Attagene TRANS M32 internal marker reporter. A digest of the protocol: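 Read-out: fluorescent reporter cDNA fragments resolved by capillary electrophoresis after RT-PCR of total RNA. Transfected HepG2 cells were exposed to chemical for 24 h. Activity scored in the positive direction relative to DMSO.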

Test [9] deals with Nuclear receptor subfamily 4 group A member 2 (Homo sapiens) (UniProt P43354). The experiment in a line: ATG_NURR1_TRANS: Attagene TRANS-FACTORIAL HepG2 Assay for human Nuclear Receptor Related Protein 1 (NURR1) (AID 2282985; active means hit-call score of the fitted dose curve at least 0.9, where 1 is the maximum). The settings on record: HepG2 Attagene TRANS reporter, mRNA readout. A digest of the protocol: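 Read-out: reporter mRNA induction by RT-PCR plus capillary electrophoresis with fluorescence detection, after 24 h dosing of transfected HepG2 cells. Exogenous NR-Gal4 chimera activity drives GAL4-UAS reporter; activity fitted upward versus DMSO.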

The target of test [10] is Transcriptional activator Myb (Homo sapiens) (UniProt P10242). Kind of test: ATG_Myb_CIS: Attagene CIS-FACTORIAL HepG2 Assay for human Myeloblastosis (Myb) Proto-Oncogene Transcription Factor (AID 2282986). The settings on record: HepG2 Attagene CIS-FACTORIAL Myb reporter transcription; actives raise or lower the signal. A digest of the protocol:
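After 24 h of compound dosing, total RNA from transfected HepG2 cells is reverse-transcribed and the reporter sequences amplified, labeled and separated by capillary electrophoresis. Values come from bidirectional fitting against DMSO.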

The target of test [11] is Nuclear respiratory factor 1 (Homo sapiens) (UniProt Q16656). The experiment in a line: ATG_NRF1_CIS: Attagene CIS-FACTORIAL HepG2 Assay for human Nuclear Respiratory Factor 1 (NRF1) Orphan Gene (AID 2282987). The settings on record: HepG2 NRF1 cis-element reporter, Attagene multiplex; actives raise or lower the signal. The essentials:
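Measured: fluorescent reporter-specific RT-PCR products from transfected HepG2 cells, separated by capillary electrophoresis. Exposure lasted 24 h. Analysis used bidirectional curve fitting with DMSO as negative control.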

Test [12] in a line: ATG_NFI_CIS: Attagene CIS-FACTORIAL HepG2 Assay for human Nuclear Factor I (NFI) (AID 2282989). Particulars: HepG2 cis-regulatory reporter, NFI response element transcription; actives raise or lower the signal. The essentials:
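Reporter transcription driven by endogenous transcription factors in HepG2 cells; 24 h treatment. Quantitation by labelled RT-PCR fragments on capillary electrophoresis, gain- or loss-of-signal relative to DMSO.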

Test [13] has as its target Myc proto-oncogene protein (Homo sapiens) (UniProt P01106). The experiment in a line: ATG_Myc_CIS: Attagene CIS-FACTORIAL HepG2 Assay for human Myelocytomatosis (Myc) Proto-Oncogene Transcription Factor (AID 2282990). The settings on record: HepG2, Attagene cis-reporter transcription factor activity; actives raise or lower the signal. A digest of the protocol:
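Read-out: fluorescent reporter mRNA fragments resolved by capillary electrophoresis after RT-PCR. Human HepG2 liver cells carried transfected cis-element reporter units and were dosed for 24 h. Gain or loss of signal fitted relative to DMSO baseline.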

Test [14] is described as follows: ATG_NF_kB_CIS: Attagene CIS-FACTORIAL HepG2 Assay for human Nuclear Factor Kappa B (NF-kB) (AID 2282991). Particulars: HepG2 Attagene cis-factorial NF-kB reporter mRNA; actives raise or lower the signal. A digest of the protocol:
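Fluorescence of labelled RT-PCR products separated by capillary electrophoresis gives reporter mRNA levels from transfected HepG2 cells exposed 24 h; values are fitted in both directions relative to DMSO.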

Test [15] in a line: ATG_NRF2_ARE_CIS: Attagene CIS-FACTORIAL HepG2 Assay for human Nuclear Factor Erythroid 2 Related Factor 2 (NFR2) response to Antioxidant Response Elements (ARE) (AID 2282992). The settings on record: HepG2 Attagene ARE/NRF2 reporter, transcription factor activity; actives raise or lower the signal. A digest of the protocol:
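Endogenous transcription factor activity in human liver HepG2 cells is tracked via a cis-element-driven reporter within a multiplexed set. mRNA induction is read by RT-PCR and capillary electrophoresis after 24 h, with DMSO as baseline.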

A short description of test [16]: ATG_Oct_MLP_CIS: Attagene CIS-FACTORIAL HepG2 Assay for human Octamer-Binding Transcription Factor (Oct) (AID 2282993). Particulars: HepG2 Attagene cis-factorial Oct reporter, mRNA; actives raise or lower the signal. A digest of the protocol: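 Transfected HepG2 cells, 24 h treatment. Reporter mRNA quantified by RT-PCR–capillary electrophoresis; bidirectional fitting against DMSO.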

The target in test [17] is Cellular tumor antigen p53 (Homo sapiens) (UniProt P04637). Kind of test: ATG_p53_CIS: Attagene CIS-FACTORIAL HepG2 Assay for human p53 Transcription Factor (AID 2282994). Particulars: HepG2 p53 cis-element reporter, Attagene mRNA; actives raise or lower the signal. A digest of the protocol:
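Steps: transfect HepG2 with multiplexed cis reporter constructs; dose chemicals 24 h; extract RNA, reverse-transcribe, PCR-amplify reporter sequences; FAM-label, HpaI-digest, resolve fragments by CE. Activity fitted both directions relative to DMSO.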

The nature of test [18]: BSK_3C_TissueFactor: BioMAP Diversity Plus: 3C Assay for Tissue Factor Biomarker Activity (AID 2282997). Particulars: BioMAP 3C HUVEC, tissue factor biomarker readout; actives raise or lower the signal. The essentials: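 Tissue factor on primary human umbilical vein endothelium was read by ELISA 24 h after dosing, gain or loss relative to DMSO. Cytotoxicity ran alongside via SRB (0.1%, TCA-fixed, 560 nm).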

A short description of test [19]: BSK_3C_uPAR: BioMAP Diversity Plus: 3C Assay for Urokinase-type plasminogen activator receptor (uPAR) Biomarker Activity (AID 2282998). The settings on record: BioMAP 3C HUVEC, uPAR biomarker ELISA; actives raise or lower the signal. A digest of the protocol:
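Readout: ELISA for surface uPAR. System: human umbilical vein endothelial primary cells, 24 h after chemical exposure. Analysis: bidirectional fit, DMSO baseline.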

Chain of Cellular tumor antigen p53 (Homo sapiens) (P04637 whole entry, looked up, the tested form may be a part): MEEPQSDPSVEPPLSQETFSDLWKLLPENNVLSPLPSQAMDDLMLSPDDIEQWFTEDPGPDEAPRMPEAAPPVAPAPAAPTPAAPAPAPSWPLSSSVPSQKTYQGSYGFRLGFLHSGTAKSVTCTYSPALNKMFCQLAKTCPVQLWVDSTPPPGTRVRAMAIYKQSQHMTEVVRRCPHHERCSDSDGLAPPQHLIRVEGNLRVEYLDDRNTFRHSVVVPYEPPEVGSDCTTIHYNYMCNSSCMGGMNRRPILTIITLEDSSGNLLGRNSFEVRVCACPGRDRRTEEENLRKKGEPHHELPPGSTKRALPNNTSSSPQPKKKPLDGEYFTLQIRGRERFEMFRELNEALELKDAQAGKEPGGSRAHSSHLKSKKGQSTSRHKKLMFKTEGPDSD
Chain of Glucocorticoid receptor (Homo sapiens) (P04150 whole entry, looked up): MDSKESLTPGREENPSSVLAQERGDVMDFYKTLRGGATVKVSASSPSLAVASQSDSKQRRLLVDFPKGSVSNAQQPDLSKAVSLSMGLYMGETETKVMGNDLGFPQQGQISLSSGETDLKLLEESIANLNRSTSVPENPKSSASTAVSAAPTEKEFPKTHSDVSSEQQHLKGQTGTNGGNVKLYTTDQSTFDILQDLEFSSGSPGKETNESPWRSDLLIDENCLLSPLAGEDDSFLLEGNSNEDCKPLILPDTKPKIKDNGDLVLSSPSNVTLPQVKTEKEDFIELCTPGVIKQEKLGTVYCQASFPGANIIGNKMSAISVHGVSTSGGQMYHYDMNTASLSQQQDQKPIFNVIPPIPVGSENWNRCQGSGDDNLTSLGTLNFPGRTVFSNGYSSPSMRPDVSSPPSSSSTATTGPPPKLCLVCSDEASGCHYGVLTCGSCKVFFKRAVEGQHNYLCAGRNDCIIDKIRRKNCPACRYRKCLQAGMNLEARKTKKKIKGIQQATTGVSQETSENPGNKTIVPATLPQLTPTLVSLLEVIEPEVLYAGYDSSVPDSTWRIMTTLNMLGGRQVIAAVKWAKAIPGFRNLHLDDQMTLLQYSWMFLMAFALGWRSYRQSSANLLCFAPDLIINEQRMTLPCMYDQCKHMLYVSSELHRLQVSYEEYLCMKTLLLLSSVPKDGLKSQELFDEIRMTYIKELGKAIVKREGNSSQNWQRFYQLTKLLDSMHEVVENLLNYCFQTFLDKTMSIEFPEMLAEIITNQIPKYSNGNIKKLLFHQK
Chain of Transcriptional activator Myb (Homo sapiens) (P10242 whole entry, looked up): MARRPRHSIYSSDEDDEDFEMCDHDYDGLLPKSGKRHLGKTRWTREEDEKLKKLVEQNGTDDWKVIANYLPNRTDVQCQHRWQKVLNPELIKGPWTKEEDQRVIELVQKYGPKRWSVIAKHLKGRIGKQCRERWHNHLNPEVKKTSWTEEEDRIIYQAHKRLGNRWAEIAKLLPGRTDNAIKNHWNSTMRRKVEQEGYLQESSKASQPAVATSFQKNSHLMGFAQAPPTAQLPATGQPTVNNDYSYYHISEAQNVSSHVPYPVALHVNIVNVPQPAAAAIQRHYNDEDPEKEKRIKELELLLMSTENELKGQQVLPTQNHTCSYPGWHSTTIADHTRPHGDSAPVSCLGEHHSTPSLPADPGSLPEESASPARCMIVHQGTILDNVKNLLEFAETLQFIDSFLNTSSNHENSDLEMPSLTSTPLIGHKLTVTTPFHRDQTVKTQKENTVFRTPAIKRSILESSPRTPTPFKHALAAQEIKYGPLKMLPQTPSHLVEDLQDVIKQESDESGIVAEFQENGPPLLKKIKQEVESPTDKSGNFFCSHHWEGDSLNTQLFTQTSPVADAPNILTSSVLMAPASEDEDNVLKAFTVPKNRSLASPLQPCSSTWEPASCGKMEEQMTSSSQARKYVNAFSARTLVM
Chain of Estrogen-related receptor gamma (Homo sapiens) (P62508 whole entry, looked up, the tested form may be a part): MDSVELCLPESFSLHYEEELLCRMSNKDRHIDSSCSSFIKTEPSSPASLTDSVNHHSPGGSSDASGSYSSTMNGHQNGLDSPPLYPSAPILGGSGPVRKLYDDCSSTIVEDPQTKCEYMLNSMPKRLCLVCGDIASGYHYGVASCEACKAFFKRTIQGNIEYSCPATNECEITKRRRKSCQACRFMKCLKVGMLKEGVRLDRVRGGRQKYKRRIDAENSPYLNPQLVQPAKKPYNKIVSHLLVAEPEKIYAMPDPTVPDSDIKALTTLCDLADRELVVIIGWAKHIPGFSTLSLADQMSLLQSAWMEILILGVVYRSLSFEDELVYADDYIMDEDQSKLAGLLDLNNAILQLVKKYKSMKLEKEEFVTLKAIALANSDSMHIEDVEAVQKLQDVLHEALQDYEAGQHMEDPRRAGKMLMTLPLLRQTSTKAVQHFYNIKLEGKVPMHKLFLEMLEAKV
Chain of Oxysterols receptor LXR-alpha (Homo sapiens) (Q13133 whole entry, looked up, the tested form may be a part): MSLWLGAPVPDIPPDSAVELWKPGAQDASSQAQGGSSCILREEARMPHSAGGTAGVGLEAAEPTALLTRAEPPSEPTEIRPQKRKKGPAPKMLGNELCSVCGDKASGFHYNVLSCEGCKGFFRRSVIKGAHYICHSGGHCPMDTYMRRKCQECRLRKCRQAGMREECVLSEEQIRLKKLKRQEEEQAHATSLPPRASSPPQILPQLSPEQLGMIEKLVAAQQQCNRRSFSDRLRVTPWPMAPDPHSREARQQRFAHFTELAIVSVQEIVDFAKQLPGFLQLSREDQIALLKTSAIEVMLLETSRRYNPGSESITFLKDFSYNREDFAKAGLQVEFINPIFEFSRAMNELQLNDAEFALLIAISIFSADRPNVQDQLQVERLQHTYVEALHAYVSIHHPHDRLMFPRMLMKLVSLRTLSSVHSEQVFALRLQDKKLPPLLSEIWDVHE
Chain of Nuclear respiratory factor 1 (Homo sapiens) (Q16656 whole entry, looked up): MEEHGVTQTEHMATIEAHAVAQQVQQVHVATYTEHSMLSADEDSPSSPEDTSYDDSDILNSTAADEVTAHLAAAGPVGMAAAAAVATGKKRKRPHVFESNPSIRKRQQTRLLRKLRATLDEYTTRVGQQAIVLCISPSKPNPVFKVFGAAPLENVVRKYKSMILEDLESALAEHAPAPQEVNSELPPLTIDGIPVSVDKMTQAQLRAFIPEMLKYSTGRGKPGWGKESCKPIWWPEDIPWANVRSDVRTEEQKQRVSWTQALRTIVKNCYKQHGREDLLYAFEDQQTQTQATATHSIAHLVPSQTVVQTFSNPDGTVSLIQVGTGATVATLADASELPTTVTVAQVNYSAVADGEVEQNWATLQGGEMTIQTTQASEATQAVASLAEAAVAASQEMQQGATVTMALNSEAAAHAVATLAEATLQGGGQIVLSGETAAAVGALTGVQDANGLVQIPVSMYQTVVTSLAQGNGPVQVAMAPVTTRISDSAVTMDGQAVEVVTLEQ
Chain of Myc proto-oncogene protein (Homo sapiens) (P01106 whole entry, looked up, the tested form may be a part): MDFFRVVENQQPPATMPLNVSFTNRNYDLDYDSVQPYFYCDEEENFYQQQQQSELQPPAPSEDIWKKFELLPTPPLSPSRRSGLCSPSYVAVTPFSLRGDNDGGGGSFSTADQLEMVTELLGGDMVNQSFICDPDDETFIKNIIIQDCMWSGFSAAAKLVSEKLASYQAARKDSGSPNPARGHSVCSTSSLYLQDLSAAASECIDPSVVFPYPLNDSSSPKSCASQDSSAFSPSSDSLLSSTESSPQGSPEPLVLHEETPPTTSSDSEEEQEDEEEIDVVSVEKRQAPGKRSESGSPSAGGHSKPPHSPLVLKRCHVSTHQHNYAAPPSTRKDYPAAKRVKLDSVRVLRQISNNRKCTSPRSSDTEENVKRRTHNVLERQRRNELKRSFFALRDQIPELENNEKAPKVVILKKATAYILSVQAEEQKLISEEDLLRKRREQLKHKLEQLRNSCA
Chain of Hepatocyte nuclear factor 4-alpha (Homo sapiens) (P41235 whole entry, looked up): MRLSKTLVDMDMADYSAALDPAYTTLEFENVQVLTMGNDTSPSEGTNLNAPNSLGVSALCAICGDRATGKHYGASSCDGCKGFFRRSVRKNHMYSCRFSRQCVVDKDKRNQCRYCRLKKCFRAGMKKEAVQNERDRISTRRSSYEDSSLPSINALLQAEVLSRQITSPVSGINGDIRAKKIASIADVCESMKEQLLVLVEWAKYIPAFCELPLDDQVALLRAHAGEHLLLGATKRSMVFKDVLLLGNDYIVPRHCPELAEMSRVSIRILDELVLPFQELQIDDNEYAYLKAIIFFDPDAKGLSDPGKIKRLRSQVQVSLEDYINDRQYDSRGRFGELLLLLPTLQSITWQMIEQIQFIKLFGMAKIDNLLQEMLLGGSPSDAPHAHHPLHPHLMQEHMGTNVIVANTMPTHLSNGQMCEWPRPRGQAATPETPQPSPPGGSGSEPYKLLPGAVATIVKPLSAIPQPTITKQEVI
Chain of Nuclear receptor subfamily 4 group A member 2 (Homo sapiens) (P43354 whole entry, looked up, the tested form may be a part): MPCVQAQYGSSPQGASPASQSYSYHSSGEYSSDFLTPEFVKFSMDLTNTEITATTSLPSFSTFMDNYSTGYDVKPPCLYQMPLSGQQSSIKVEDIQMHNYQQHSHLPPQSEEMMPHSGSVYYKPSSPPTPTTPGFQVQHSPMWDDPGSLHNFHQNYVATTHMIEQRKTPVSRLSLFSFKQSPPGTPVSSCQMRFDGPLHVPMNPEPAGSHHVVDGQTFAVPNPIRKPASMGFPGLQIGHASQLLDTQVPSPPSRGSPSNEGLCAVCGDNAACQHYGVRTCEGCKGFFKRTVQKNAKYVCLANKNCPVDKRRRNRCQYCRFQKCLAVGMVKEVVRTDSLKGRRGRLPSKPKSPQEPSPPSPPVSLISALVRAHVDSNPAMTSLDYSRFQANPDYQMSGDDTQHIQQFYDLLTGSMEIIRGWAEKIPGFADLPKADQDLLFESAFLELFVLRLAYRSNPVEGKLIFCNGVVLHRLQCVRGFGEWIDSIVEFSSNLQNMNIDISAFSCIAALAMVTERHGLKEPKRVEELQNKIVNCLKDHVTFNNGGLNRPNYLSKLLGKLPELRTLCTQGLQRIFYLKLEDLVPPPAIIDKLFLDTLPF

In the case of `CON(C)C(=O)Nc1ccc(Cl)c(Cl)c1`, the call in test [1], in test [2], in [3], in test [4], in test [5] and in [6] was inactive. Further, the compound was classed as inactive in test [7], in [8], in [9], in [10], in test [11] and in [12]. The call in test [13], in test [14], in test [16], in test [17], in [18] and in test [19] was inactive. For the same compound, the AC50 in [15] is 27.8 µM (active) [middle of 4 runs].

For the compound `OC(c1ccc(Cl)cc1)(c1cncnc1)c1ccccc1Cl` (configuration not stated), the outcome in test [1], in [2], in [3], in test [4], in test [5] and in test [6] was inactive. For the same compound, the compound was called inactive in test [7], in test [8], in test [9], in test [10], in [11] and in [12]. In addition, the result in test [13], in test [15], in test [16], in [17] and in test [18] was inactive. Further, the half-maximal activity concentration (AC50) was 12.5 µM (active) in [13], 12.8 µM (active) in test [15], 26.3 µM (active) in test [16] and 17.4 µM (active) in test [19].

In the case of `Fc1ccc(Oc2ccnc3cc(Cl)cc(Cl)c23)cc1`, the compound was called inactive in [3], in test [4], in test [5], in test [6], in test [8] and in [9]. Further, the call in [10], in test [11], in test [12], in test [13], in test [16] and in test [17] was inactive. In addition, the AC50 was 3.83 µM (active) in test [15], 34.7 µM (active) in test [18] and 31.2 µM (active) in [19].

Turning to `C=CCC1=C(C)[C@@H](OC(=O)[C@@H]2[C@@H](C=C(C)C)C2(C)C)CC1=O`, the result in test [2], in test [3], in test [5], in test [6], in test [7] and in test [10] was inactive. Besides, the outcome in test [11], in test [12], in [13], in test [14] and in test [17] was inactive. Besides, the concentration at half-maximal activity (AC50) in test [15] was 2.64 µM (active); in [16], 9.45 µM (active); in test [18], 18.8 µM (active); in test [19], 36.6 µM (active).

Regarding `CC(Oc1ccc(Cl)cc1Cl)C(=O)O` (configuration not stated), the call in test [3], in test [5], in [6], in test [10], in [11] and in [12] was inactive. Moreover, the call in test [13], in test [14], in [15], in [16], in [17] and in test [18] was inactive. Besides, the result in test [19] was inactive.

For the compound `CS/C(C)=N/OC(=O)N(C)SN(C)C(=O)O/N=C(\C)SC`, the compound was classed as inactive in test [2], in test [4], in test [5], in [8], in test [9] and in test [10]. Further, the outcome in [11], in test [12], in [13], in [14], in [15] and in [16] was inactive. For the same compound, the outcome in test [17] was inactive. Further, the AC50 in test [18] is 15.9 µM (active); in test [19] it was 28.6 µM (active).

Take `CCON=C(CC)C1=C(O)CC(c2c(C)cc(C)cc2C)CC1=O` (configuration not stated): the result in test [4], in [5], in test [7], in [8], in test [10] and in test [11] was inactive. Also, the outcome in test [12], in [13], in test [14], in test [15], in test [16] and in [17] was inactive. Further, the outcome in [18] and in test [19] was inactive.

The values are drawn from PubChem BioAssay (EPA / NIEHS).
